From PubChem BioAssay AID1508602 (The Scripps Research Institute Molecular Screening Center, 2020)
The whole screen tested about 650,000 compounds, of which about 6,800 (1%) were called active. Rule as the data show it: active = activation above about 4.9%; inactive = the rest. The sample as a whole holds a higher share of actives than the screen did.

The compounds below were run against G-protein coupled receptor 151 (Homo sapiens) (UniProt Q8TDV0) (assay: activators of human GPR151, primary screen, cell-based, PathHunter beta-arrestin, luminescence (AID 1508602;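 also: 0% = median of compound wells and 100% = cells with positive control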)). Settings: PathHunter beta-arrestin GPR151 cells, at 11.2 µM, stronger effect = higher value.
Chain of G-protein coupled receptor 151 (Homo sapiens) (Q8TDV0 whole entry, looked up): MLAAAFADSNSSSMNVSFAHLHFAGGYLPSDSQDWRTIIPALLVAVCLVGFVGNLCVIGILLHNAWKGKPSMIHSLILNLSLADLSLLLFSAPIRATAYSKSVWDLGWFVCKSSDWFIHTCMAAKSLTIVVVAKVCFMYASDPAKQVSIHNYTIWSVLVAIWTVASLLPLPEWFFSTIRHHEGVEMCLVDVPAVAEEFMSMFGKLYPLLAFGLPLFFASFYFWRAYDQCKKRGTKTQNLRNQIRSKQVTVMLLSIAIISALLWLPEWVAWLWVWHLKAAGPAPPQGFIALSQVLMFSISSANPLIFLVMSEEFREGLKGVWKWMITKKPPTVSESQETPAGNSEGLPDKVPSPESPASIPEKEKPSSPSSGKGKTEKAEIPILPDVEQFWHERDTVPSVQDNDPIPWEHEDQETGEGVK
With `O=C1N[C@@H](COCc2ccccc2)C(=O)N2C[C@@H](NCc3ccsc3)C[C@@H]12` the activation was 1.22% (inactive).
For `COc1ccc(N2C(=O)CN(C(=O)c3cc(C(F)(F)F)[nH]n3)CC23CCCC3)cc1`, the activation was -0.225% (inactive).
With `O=c1c2c3c(sc2nc(SCc2cccc(Br)c2)n1-c1ccccc1)CCC3` the activation was 0.0499% (inactive).
For `CN1C(=O)c2ccc(NC(=O)CCn3c(=O)oc4ccccc43)cc2C1=O`, the activation was -1.74% (inactive).
`COc1ccc(C(=O)CSc2nc3sc4c(c3c(=O)n2-c2ccc(Cl)cn2)CCCC4)c(F)c1` was tested, and the activation was 5.7% (active).
In the case of `COc1ccc(-c2nnc(SCCC#N)o2)cc1`, the activation is reported as 10.1% (active).
In the case of `NC(=O)c1c(NC(=S)NC(=O)c2ccccc2)sc2c1CCCCCC2`, the activation is reported as -0.485% (inactive).
For `COc1ccccc1N(CC(=O)Nc1ccc(F)c(Cl)c1)S(=O)(=O)c1ccccc1`, the activation was 2.46% (inactive).
In the case of `CCOC(=O)c1cccc(NC(=O)/C=C/c2ccccc2)c1`, the activation is reported as 5.45% (active).
For `CCCCc1ccc(NC(=O)CSc2nnc(C)s2)cc1`, the activation was 0.0157% (inactive).
In the case of `COCCNc1nc2nonc2nc1N1CCCC1c1nccs1` (stereo unspecified), the activation is reported as 1.38% (inactive).
In the case of `CCn1c(SCC(=O)Nc2ccccc2Cl)nnc1-c1ccccc1N`, the activation is reported as 0.603% (inactive).
For `O=C1CCN(Cc2cc(F)cc(F)c2)CCN1Cc1ccc(Cl)s1`, the activation was -0.0282% (inactive).
`CC(=O)Nc1cccc(-c2cnc3[nH]c(=O)n([C@@H](C)c4ccccc4)c3n2)c1` was tested, and the activation was 0.0611% (inactive).
`CCCCN(C)C(=O)C1(c2ccc(OC)cc2)CCOCC1` was tested, and the activation was 0.343% (inactive).
With `CCOC(=O)C1=C(C)N(Cc2ccco2)C(=O)C1(NC(=O)c1ccccc1)C(F)(F)F` (stereo unspecified) the activation was 0.126% (inactive).
`COc1ccc(NC(=O)c2cc3cccc(OC)c3oc2=O)cc1OC` was tested, and the activation was -1.45% (inactive).
For `COC(Cn1c(=S)[nH]c2cc3ccccc3cc2c1=O)OC`, the activation was 0.597% (inactive).
For `COc1cccc(/C=N/N=C2/NC(=O)CS2)c1O`, the activation was -1.32% (inactive).
In the case of `COc1ccc(CN2CCNC(=O)C2CC(=O)N2CCCCC2)cc1OC` (stereo unspecified), the activation is reported as 1.79% (inactive).
`CCOC(=O)c1c(-c2ccc(OC)cc2)oc2ccc(OC(=O)c3ccccc3OC)cc12` was tested, and the activation was -0.167% (inactive).
With `COCCn1c(=NC(=O)c2c(C)cnn2C)sc2cc(Cl)ccc21` the activation was -0.961% (inactive).
For `CC12c3ccccc3C(c3ccccc31)C1C(=O)N(c3cccc(C(=O)O)c3)C(=O)C12` (stereo unspecified), the activation was -0.158% (inactive).
With `Cc1cc(CN(C)Cc2ccc(OCC(O)CN(C)Cc3ccccc3)cc2)n[nH]1` (stereo unspecified) the activation was 5.48% (active).
In the case of `CCOc1ccc(CCn2c(-c3ccccc3)cn3c4c(=O)n(C)c(=O)n(C)c4nc23)cc1OCC`, the activation is reported as 0.226% (inactive).
With `Cc1ccc(S(=O)(=O)c2nnn3c2nc(NCc2ccco2)c2ccccc23)cc1` the activation was -0.413% (inactive).
With `COc1ccccc1N1CCN(c2ncnc3sc(C(=O)Nc4ccc5c(c4)OCCO5)c(C)c23)CC1` the activation was -0.8% (inactive).
For `Cc1nc(C)c(-c2csc(Nc3ccc(Br)cc3)n2)s1`, the activation was -0.252% (inactive).
In the case of `CS(=O)(=O)N(CC(=O)Nc1ccc(F)cc1F)c1cccc([N+](=O)[O-])c1`, the activation is reported as -0.142% (inactive).
For `O=C(O)C1CC=C(Cl)CC1C(=O)Nc1cccc([N+](=O)[O-])c1` (stereo unspecified), the activation was -0.78% (inactive).
In the case of `O=S(=O)(c1ccc(F)cc1)N1CCN(C(=S)NC2CCCC2)CC1`, the activation is reported as -1.65% (inactive).
With `CCOC(=O)c1c(NC(=O)CSc2nnc(CNC(=O)Cc3ccc(OC)cc3)n2-c2ccc(F)cc2)sc2c1CCCC2` the activation was -0.665% (inactive).
In the case of `COC(=O)C1(C)NC(c2ccccc2OC)C2C(=O)N(c3ccccc3)C(=O)C21` (stereo unspecified), the activation is reported as 5.08% (active).
In the case of `O=C(c1ccc(Cl)cc1)N1CCCC1`, the activation is reported as -0.435% (inactive).
In the case of `COc1cccc(OC(=O)c2ccc(F)cc2[N+](=O)[O-])c1`, the activation is reported as -5.87% (inactive).
`CCc1ccc(-c2ccc(C3CCC(CC)CC3)cc2)nc1` (stereo unspecified) was tested, and the activation was 10.7% (active).
With `O=C1CC(c2nc3ccccc3n2CC(O)COc2ccccc2)CN1c1ccccc1` (stereo unspecified) the activation was 1.94% (inactive).
With `O=C(NC1CCCCC1N1C(=O)CSC1=O)c1ccccc1F` (stereo unspecified) the activation was 0.048% (inactive).
For `COC(=O)c1c(OCc2cccnc2)cc(=O)n2c1CCN(C(C)CSC)CC2` (stereo unspecified), the activation was 0.107% (inactive).
For `CNC(=O)Cn1ncc2c3ccccc3n(Cc3ccccc3)c2c1=O`, the activation was 0.452% (inactive).
In the case of `Cc1ccc(-c2noc(CNC(=O)c3cccc4ccccc34)n2)cc1`, the activation is reported as 1.49% (inactive).
For `COc1cccc(C(=O)COC(=O)c2c3c(nc4ccccc24)CCCC3)c1`, the activation was 1.21% (inactive).
For `CCCSc1nnc2c(n1)OC(c1cccc(Br)c1)Nc1ccccc1-2` (stereo unspecified), the activation was -0.594% (inactive).
With `COC(=O)c1ccc2c(=O)nc3c(-c4ccccc4)n[nH]n3c2c1` the activation was -1.93% (inactive).
`CC(C)C(=O)NC(=S)Nc1ccccc1F` was tested, and the activation was 6.35% (active).
For `COc1ccc(-n2c(SCC(=O)c3ccccc3)nc3sc4c(c3c2=O)CCCC4)cc1`, the activation was -0.298% (inactive).
